Activity calls are given as the source filed them. Unless noted, the call rests on the fitted dose curve; in most records, active means well fitted curve in the direction sought with a large enough effect in the repeat runs; inconclusive means weak or mixed curves; inactive means no such curve, though single readings can be large; an effect the other way counts as inactive or inconclusive.
Tests used:
[1] = qHTS assay to identify small molecule antagonists of the glucocorticoid receptor (GR) signaling pathway - cell viability counter screen (AID 720693); further: nearly all actives have a fitted effect of over 55% in size; further: potency means the concentration at half of the fitted maximal effect
[2] = qHTS assay for identifying genotoxic compounds that show differential cytotoxicity against isogenic chicken DT40 cell lines with known DNA damage response pathways - wild type cell line (AID 743012); further: nearly all actives have a fitted effect of over 60% in size; further: potency means the concentration at half of the fitted maximal effect
In short: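 Endpoint: CellTiter-Glo luminescence, 30 min RT. Cells: wild type DT40, 300/well. Exposure: compounds in DMSO, 40 h, 37 C/5% CO2, after ~0.5 h pre-incubation.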

[3] = qHTS assay for identifying genotoxic compounds that show differential cytotoxicity against isogenic chicken DT40 cell lines with known DNA damage response pathways - Rev3 mutant cell line (AID 743014); further: nearly all actives have a fitted effect of over 55% in size; further: potency means the concentration at half of the fitted maximal effect
[4] = qHTS assay to identify small molecule antagonists of the androgen receptor (AR) signaling pathway - cell viability counter screen (AID 743033; further: nearly all actives have a fitted effect of over 45% in size)
[5] = qHTS assay to identify small molecule antagonists of the androgen receptor (AR) signaling pathway using the MDA cell line - cell viability counter screen (AID 743041; further: nearly all actives have a fitted effect of over 45% in size)
In short: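 Compound exposure lasted 16 h at 37C in MDA-kb2 AR-luc cells stimulated with R1881. Protease-based CellTiter-Fluor reagent was applied for the final 30 min and fluorescence measured.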

[6] = qHTS assay to identify small molecule antagonists of the thyroid receptor (TR) signaling pathway - cell viability counter screen (AID 743064); further: nearly all actives have a fitted effect of over 50% in size; further: potency means the concentration at half of the fitted maximal effect
In short: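 GH3.TRE-Luc cells, 4 h pre-plating; cpd + T3 1 nM final; 37 °C 23.5 h; CellTiter-Fluor 30 min; fluorescence read.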

[7] = qHTS assay to identify small molecule antagonists of the thyroid receptor (TR) signaling pathway (AID 743065); further: nearly all actives have a fitted effect of over 55% in size; further: potency means the concentration at half of the fitted maximal effect
In short: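 GH3.TRE-Luc rat pituitary cells (two TREs driving luciferase) were dosed with compound, then stimulated with 1 nM T3 (final) for 23.5 h at 37 C. ONE-Glo luminescence was the read-out, with CellTiter-Fluor fluorescence as the cytotoxicity counter-screen.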

[8] = system: thyroid hormone receptor (rat, GH3 cells); assay: qHTS assay to identify small molecule agonists of the thyroid receptor (TR) signaling pathway (AID 743066; calls by dose curve)
[9] = biological target: Estrogen receptor (Homo sapiens) (UniProt P03372); assay: qHTS assay to identify small molecule antagonists of the estrogen receptor alpha (ER-alpha) signaling pathway (AID 743069; active means well fitted curve in the direction sought with a large enough effect in the signal ratio in the repeat runs, not every such curve was filed as active; inconclusive means weak or mixed curves, or effect the other way; inactive means no such curve, though single readings can be large or run the other way; the % refers to the signal ratio; further: potency means the concentration at half of the fitted maximal effect)
Sequence of Estrogen receptor (Homo sapiens) (P03372 whole entry, looked up): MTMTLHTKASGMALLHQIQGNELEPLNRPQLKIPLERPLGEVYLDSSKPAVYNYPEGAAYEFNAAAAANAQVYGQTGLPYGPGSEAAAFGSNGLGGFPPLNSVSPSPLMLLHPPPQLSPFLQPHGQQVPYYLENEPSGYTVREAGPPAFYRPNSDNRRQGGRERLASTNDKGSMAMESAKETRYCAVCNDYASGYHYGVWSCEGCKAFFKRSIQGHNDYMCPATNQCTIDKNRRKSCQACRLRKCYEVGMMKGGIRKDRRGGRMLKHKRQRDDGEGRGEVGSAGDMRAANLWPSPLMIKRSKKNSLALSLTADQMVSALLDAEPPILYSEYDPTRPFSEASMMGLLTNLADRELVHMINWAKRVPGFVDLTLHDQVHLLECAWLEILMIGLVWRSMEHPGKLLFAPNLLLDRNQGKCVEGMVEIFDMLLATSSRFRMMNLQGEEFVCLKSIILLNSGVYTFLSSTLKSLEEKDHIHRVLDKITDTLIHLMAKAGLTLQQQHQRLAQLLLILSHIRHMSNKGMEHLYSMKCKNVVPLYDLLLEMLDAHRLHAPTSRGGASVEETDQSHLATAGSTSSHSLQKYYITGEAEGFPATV
In short: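 In this cell-based reporter format, GripTite HEK293 cells harbouring ER-alpha-UAS-bla were grown overnight with 2% charcoal-stripped FBS, dosed with DMSO-dissolved compounds, then challenged with 17beta-estradiol. After 18 hr at 37C, beta-lactamase activity was detected by FRET fluorescence.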

[10] = qHTS assay to identify small molecule antagonists of the estrogen receptor alpha (ER-alpha) signaling pathway - cell viability counter screen (AID 743074; calls by dose curve; further: nearly all actives have a fitted effect of over 45% in size; further: potency means the concentration at half of the fitted maximal effect)
[11] = biological target: Estrogen receptor (Homo sapiens) (UniProt P03372); assay: qHTS assay to identify small molecule agonists of the estrogen receptor alpha (ER-alpha) signaling pathway (AID 743075; calls by dose curve)
[12] = biological target: Estrogen receptor (Homo sapiens) (UniProt P03372); assay: qHTS assay to identify small molecule agonists of the estrogen receptor alpha (ER-alpha) signaling pathway using the BG1 cell line (AID 743079); conditions: BG1Luc4E2 cells, ERE-luciferase agonist, 22 h; activation: at 70.3 µM (top of the series); further: nearly all actives have a fitted effect of over 20% in size; further: potency means the concentration at half of the fitted maximal effect
[13] = qHTS assay to identify small molecule antagonists of the estrogen receptor alpha (ER-alpha) signaling pathway using the BG1 cell line (AID 743080; calls by dose curve;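 further: BG1 cells stimulated with 17beta-estradiol alongside compound; nearly all actives have a fitted effect of over 25% in size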)
In short: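 Seeding, 24 h rest, compound transfer from DMSO, 17beta-estradiol addition, 21.5 h incubation, CellTiter-Fluor (30 min, 37 C), then ONE-Glo (30 min, room temperature): this sequence was run on BG1-Luc-4E2 reporter cells.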

Aromatase (Homo sapiens) = Aromatase (Homo sapiens) (UniProt P11511); assay: qHTS assay to identify aromatase inhibitors (AID 743083); further: nearly all actives have a fitted effect of over 55% in size; further: potency means the concentration at half of the fitted maximal effect
Sequence of Aromatase (Homo sapiens) (P11511 whole entry, looked up): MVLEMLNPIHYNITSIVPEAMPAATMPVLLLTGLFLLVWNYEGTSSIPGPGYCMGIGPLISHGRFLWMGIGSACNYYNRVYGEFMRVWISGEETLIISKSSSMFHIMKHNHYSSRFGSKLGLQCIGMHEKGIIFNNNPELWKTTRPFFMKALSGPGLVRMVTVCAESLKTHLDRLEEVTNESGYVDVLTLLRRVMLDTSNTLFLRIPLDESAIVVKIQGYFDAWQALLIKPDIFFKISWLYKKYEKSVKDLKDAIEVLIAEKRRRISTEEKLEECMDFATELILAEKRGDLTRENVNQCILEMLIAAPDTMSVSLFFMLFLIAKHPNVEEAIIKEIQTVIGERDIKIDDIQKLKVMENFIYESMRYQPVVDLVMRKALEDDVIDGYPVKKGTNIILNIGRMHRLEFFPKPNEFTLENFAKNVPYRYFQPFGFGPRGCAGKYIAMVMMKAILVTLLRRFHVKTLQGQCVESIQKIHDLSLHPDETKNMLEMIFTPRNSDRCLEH

[14] = qHTS assay to identify small molecule antagonists of the estrogen receptor alpha (ER-alpha) signaling pathway using the BG1 cell line - cell viability counter screen (AID 743081);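 further: compound given together with 17beta-estradiol as the ER stimulus; nearly all actives have a fitted effect of over 45% in size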
[15] = qHTS assay for identifying genotoxic compounds that show differential cytotoxicity against isogenic chicken DT40 cell lines with known DNA damage response pathways - Rad54/Ku70 mutant cell line (AID 743015); further: nearly all actives have a fitted effect of over 60% in size; further: potency means the concentration at half of the fitted maximal effect
[16] = biological target: Androgen receptor (Homo sapiens) (UniProt P10275); assay: qHTS assay to identify small molecule antagonists of the androgen receptor (AR) signaling pathway (AID 743035; active means well fitted inhibition curve with a large enough effect in the signal ratio in the repeat runs, not every such curve was filed as active; inconclusive means weak or mixed curves, or effect the other way; inactive means no such curve, though single readings can be large or run the other way; the % refers to the signal ratio)
Sequence of Androgen receptor (Homo sapiens) (P10275 whole entry, looked up): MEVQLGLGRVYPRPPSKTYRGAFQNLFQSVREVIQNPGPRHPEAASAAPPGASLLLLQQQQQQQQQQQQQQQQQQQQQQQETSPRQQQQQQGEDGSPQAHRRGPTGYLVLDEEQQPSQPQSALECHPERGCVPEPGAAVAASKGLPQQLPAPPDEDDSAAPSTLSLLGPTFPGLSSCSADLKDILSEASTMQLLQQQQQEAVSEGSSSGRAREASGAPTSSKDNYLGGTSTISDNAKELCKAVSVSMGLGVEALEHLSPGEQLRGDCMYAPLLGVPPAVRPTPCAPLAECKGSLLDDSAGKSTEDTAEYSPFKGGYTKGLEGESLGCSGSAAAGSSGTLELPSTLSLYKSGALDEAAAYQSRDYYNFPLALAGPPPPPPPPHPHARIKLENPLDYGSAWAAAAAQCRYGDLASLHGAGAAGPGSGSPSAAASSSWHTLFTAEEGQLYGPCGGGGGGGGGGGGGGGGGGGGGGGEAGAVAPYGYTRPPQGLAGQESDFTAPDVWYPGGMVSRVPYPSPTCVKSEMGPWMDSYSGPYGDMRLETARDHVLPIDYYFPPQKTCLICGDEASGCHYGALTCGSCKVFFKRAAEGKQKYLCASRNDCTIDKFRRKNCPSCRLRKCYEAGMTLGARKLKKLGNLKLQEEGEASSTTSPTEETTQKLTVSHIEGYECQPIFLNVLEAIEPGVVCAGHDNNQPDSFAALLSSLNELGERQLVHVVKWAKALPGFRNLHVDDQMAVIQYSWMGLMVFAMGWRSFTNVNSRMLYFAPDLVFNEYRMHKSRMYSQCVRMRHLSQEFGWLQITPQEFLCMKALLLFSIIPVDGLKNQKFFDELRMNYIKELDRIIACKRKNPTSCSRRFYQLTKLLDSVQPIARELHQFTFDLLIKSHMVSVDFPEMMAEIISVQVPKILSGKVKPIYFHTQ
In short: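 R1881 agonist challenge of a HEK293 UAS-beta-lactamase AR reporter line in the presence of compound (16 h, 37C); signal taken as FRET fluorescence after 2 h with LiveBLAzer B/G substrate at room temperature.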

[17] = biological target: Androgen receptor (Homo sapiens) (UniProt P10275); assay: qHTS assay to identify small molecule agonists of the androgen receptor (AR) signaling pathway (AID 743036; active means well fitted activation curve with a large enough effect in the signal ratio in the repeat runs, with a control signal flat, not every such curve was filed as active; inconclusive means weak or mixed curves, or effect the other way; inactive means no such curve, though single readings can be large or run the other way; the % refers to the signal ratio)
In short: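 AR-bla HEK293 cells, 2,000/well; 4 h preincubation 37C/5% CO2; compound (DMSO) 16 h at 37C; LiveBLAzer B/G FRET substrate 2 h RT; fluorescence intensity read-out.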

[18] = biological target: Androgen receptor (Homo sapiens) (UniProt P10275); assay: qHTS assay to identify small molecule agonists of the androgen receptor (AR) signaling pathway using the MDA cell line (AID 743040; further: nearly all actives have a fitted effect of over 20% in size; further: potency means the concentration at half of the fitted maximal effect)
In short: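 Testing was done with the MDA-kb2 AR-luc line, a human breast carcinoma stably transfected with MMTV-luciferase containing AR and GR response elements. Cells were exposed 16 h at 37C before ONE-Glo luminescence detection.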

[19] = biological target: Androgen receptor (Homo sapiens) (UniProt P10275); assay: qHTS assay to identify small molecule antagonists of the androgen receptor (AR) signaling pathway using the MDA cell line (AID 743042; further: nearly all actives have a fitted effect of over 55% in size; further: potency means the concentration at half of the fitted maximal effect)
In short: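 MDA-kb2 breast carcinoma cells carrying MMTV-luciferase (AR/GR responsive) were co-treated with compounds and the agonist R1881 for 16 h at 37C. Inhibition read as ONE-Glo luminescence; CellTiter-Fluor fluorescence measured in parallel for cytotoxicity.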

Measured: Potency

O=P(O)(O)C(O)(Cc1cnc2ccccn12)P(=O)(O)O
inactive: [1] | [2] | [3] | [4] | [5] | [6] | [7] | [8] | [9] | [10] | [11] | [12] | [13] | Aromatase (Homo sapiens)

CC(=O)Nc1ccc(NC(=S)NC(=O)c2ccc(C(C)(C)C)cc2)cc1
inactive: [1] | [4] | [5] | [8] | [10] | [14] | Aromatase (Homo sapiens)
active: [2] 2.66 µM | [3] 2.66 µM | [6] 8.41 µM | [7] 2.66 µM

C=CCN1CCCC1CNC(=O)c1cc(S(N)(=O)=O)cc(OC)c1OC (stereo not drawn)
inactive: [1] | [2] | [3] | [4] | [5] | [6] | [7] | [8] | [10] | [11] | [12] | [13] | [14] | Aromatase (Homo sapiens)

O=C(Cc1cccs1)N[C@@H]1C(=O)N2C(C(=O)[O-])=C(C[n+]3ccccc3)CS[C@H]12
inactive: [1] | [2] | [15] | [4] | [16] | [17] | [18] | [5] | [19] | [6] | [7] | [8] | [9] | [10] | [11] | [12] | [13] | [14] | Aromatase (Homo sapiens)

Cc1cccc(C)c1NC(=O)NC1=CCCN1C
inactive: [1] | [2] | [15] | [4] | [16] | [17] | [18] | [5] | [19] | [6] | [7] | [8] | [14] | Aromatase (Homo sapiens)

C[C@@](Cc1ccc(O)c(O)c1)(NN)C(=O)O
active: [2] 29.8 µM | [3] 29.8 µM
inactive: [1] | [4] | [5] | [6] | [7] | [8] | [9] | [10] | [11] | [13] | [14] | Aromatase (Homo sapiens)

Nc1nc2c(c(=O)[nH]1)N(C=O)C(CNc1ccc(C(=O)N[C@@H](CCC(=O)O)C(=O)O)cc1)CN2 (stereo partly drawn)
inactive: [1] | [2] | [15] | [4] | [16] | [18] | [5] | [19] | [6] | [10] | [14] | Aromatase (Homo sapiens)

C=C1CC[C@H](O)CC1=C/C=C1\CCC[C@]2(C)[C@@H]([C@H](C)CC[C@@H](O)C(C)(C)O)CC[C@@H]12
inactive: [4] | [17] | [18] | [5] | [19] | [11] | [14] | Aromatase (Homo sapiens)
active: [1] 21.3 µM | [2] 7.5 µM | [15] 13.3 µM | [6] 26.6 µM | [7] 16.8 µM | [9] 21.3 µM [inconclusive]

COc1cc(-c2ccc(-[n+]3nc(-c4ccccc4)nn3-c3ccc([N+](=O)[O-])cc3)c(OC)c2)ccc1-[n+]1nc(-c2ccccc2)nn1-c1ccc([N+](=O)[O-])cc1
active: [1] 19 µM | [2] 5.96 µM | [3] 7.5 µM | [19] 29.8 µM | [6] 26.6 µM | [7] 29.8 µM | [10] 4.25 µM | Aromatase (Homo sapiens) 26.6 µM
inactive: [18]

CCCc1nc(C(C)(C)O)c(C(=O)OCc2oc(=O)oc2C)n1Cc1ccc(-c2ccccc2-c2nn[nH]n2)cc1
inactive: [1] | [2] | [3] | [4] | [5] | [6] | [7] | [8] | [10] | [14] | Aromatase (Homo sapiens)

CCC(=O)NS(=O)(=O)c1ccc(-c2c(-c3ccccc3)noc2C)cc1
inactive: [1] | [2] | [3] | [4] | [5] | [6] | [7] | [8] | [10] | [11] | [12] | [13] | Aromatase (Homo sapiens)

COC(=O)CCC(=O)CN
inactive: [1] | [2] | [3] | [4] | [5] | [9] | [10] | [11] | [12] | [13] | [14] | Aromatase (Homo sapiens)

CN1CCCC(CN2c3ccccc3Sc3ccccc32)C1 (stereo not drawn)
inactive: [1] | [4] | [10] | [11] | [12] | [13] | [14]
active: [2] 7.5 µM | [3] 8.41 µM | [6] 11.9 µM | [7] 11.9 µM

CC(C)[C@@H]1CC[C@@H](C)C[C@H]1OC(=O)c1ccccc1O
inactive: [1] | [2] | [15] | [4] | [17] | [18] | [5] | [19] | [6] | [7] | [8] | [9] | [10] | [11] | [12] | [13] | Aromatase (Homo sapiens)

O=C(O)C1=C(CSc2nnnn2CS(=O)(=O)O)CS[C@@H]2[C@H](NC(=O)[C@H](O)c3ccccc3)C(=O)N12
inactive: [1] | [2] | [15] | [4] | [16] | [17] | [5] | [19] | [6] | [7] | [8] | [10] | [11] | [13] | [14] | Aromatase (Homo sapiens)
active: [18] 26.6 µM | [12] 37.6 µM

— PubChem BioAssay (Tox21)
